Nrf2 activator – activators of Nrf2 (ARE) signaling; AID 624171; AREc32 ARE-luciferase reporter (MCF7-derived line), luminescence, 24 h; 0.31% of 410,000 active; Potency, µM (doses to about 46.1 µM), for the others: at the top dose activation, most hits filed as activators; note: % of control where 0% means no effect; nearly all actives have a fitted effect of over 65% in size
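Steps: seed AREc32_Fluc cells (1000/well, 5% FBS OPTI-MEM); incubate overnight at 37 deg C; add 23 nL compound; incubate 24 hr; add Steady-Glo; hold 30 min RT; read luminescence.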
Pin1 inhibitor – blocks the human prolyl isomerase Pin1; Q13526; Pin1 FP peptide displacement, HiFluor488, 10 min; Potency, µM (doses to about 115 µM), for the others: at the top dose activity, negative = inhibition, hits mostly inhibitors; 0.009% of 390,000 active; active = well fitted inhibition curve with a large enough effect in the polarisation, with a control signal flat, not every such curve was filed as active; inconclusive = small, poorly fitted or top-dose-only effect, or effect the other way, or a change in a side signal; inactive = no such curve, though single readings can be large or run the other way; the % refers to the polarisation; note: % is set by controls: 0 for no effect and ±100 for the full control effect
Target sequence (Q13526 whole entry, looked up): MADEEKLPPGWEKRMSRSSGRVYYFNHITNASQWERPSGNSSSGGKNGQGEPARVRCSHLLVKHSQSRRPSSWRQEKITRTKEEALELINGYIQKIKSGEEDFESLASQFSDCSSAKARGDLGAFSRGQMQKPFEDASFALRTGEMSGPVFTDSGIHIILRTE
A549 tox – kills or reduces viability of A549 cells in Nrf2 counter-screen; A549 ARE-Fluc cells, CellTiter-Fluor viability, 18-24 h; 0.16% of 390,000 active; Potency, µM (highest dose often 46 µM), without a hit: at the top dose activity change, negative = cytotoxicity, actives largely listed as inhibitors; note: % is set by controls: 0 for no effect and ±100 for the full control effect
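A549 ARE-Fluc cells in 5% FBS OPTI-MEM, 5000 cells/well, rested 2 h then exposed to compounds in concentration-response for 18-24 h at 37 °C. Viability by CellTiter-Fluor fluorescence (Ex 405/Em 525) after 30 min; luciferase luminescence (BugLite, 15 min, RT) read afterwards.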
Nrf2 inh – Nrf2 pathway inhibition; A549 ARE-Fluc reporter, luciferase luminescence, 18-24 h; Potency, µM (highest dose often 46 µM), without a hit: at the top dose activity change, negative = inhibition, most hits filed as inhibitors; 2.1% of 360,000 active; AID 504444; note: % is set by controls: 0 for no effect and ±100 for the full control effect; nearly all actives have a fitted effect of over 60% in size
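Cells were seeded and rested 2 h, then exposed to compounds for 18-24 h. CellTiter-Fluor was read first as a viability measure. BugLite was added 15 min before the final luminescent read of ARE-luciferase activity in A549 cells.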
An asterisk follows results filed as active. A selection: hits, their analogues and other compounds. The true share with any hit is near 2.2%. Unless noted, calls come from the whole dose curve; as a rule, active = well fitted curve in the direction sought with a large enough effect; inconclusive = small, poorly fitted or top-dose-only effect, or another doubt; inactive = no such curve, though single readings can be large; an effect the other way counts as inactive or inconclusive. Potency is the fitted concentration of half-maximal effect.

How did O=C(Cn1c(C(F)(F)F)nc2ccccc21)c1ccccc1 do in these assays?
Nrf2 activator: 0%; Pin1 inhibitor: -3%; A549 tox: -7%; Nrf2 inh: 21µM*

How did COc1ccccc1C1CC(c2ccc(Br)cc2)=NN1C(=O)c1cccnc1 (stereo not drawn) do in these assays?
Nrf2 activator: 6%; Pin1 inhibitor: 44%; A549 tox: -7%; Nrf2 inh: inconclusive

Results for N#Cc1cccc(NC(=O)CSc2ccccc2)c1 ?
Nrf2 activator: 0%; Pin1 inhibitor: 11%; A549 tox: 11%; Nrf2 inh: 1%

Results for CCN(CC)c1nc(SCCOC(=O)Nc2ccccc2)nc(N(CC)CC)n1 ?
Nrf2 activator: 3%; Pin1 inhibitor: -14%; A549 tox: inconclusive; Nrf2 inh: 21µM*

What do the screens show for `CN1/C(=C\C=C2/SC(=S)NC2=O)C(C)(C)c2ccccc21`?
Nrf2 activator: 5%; Pin1 inhibitor: inconclusive; A549 tox: 15µM*; Nrf2 inh: inconclusive

Results for CCN(CCCNC(=O)c1cc2c(=O)[nH]c3ccc(C)cc3c2s1)Cc1ccccc1 ?
Nrf2 activator: 26%; Pin1 inhibitor: -3%; A549 tox: inconclusive; Nrf2 inh: 15%

How did CNC(=O)c1cnn2c(C)cc(C)nc12 do in these assays?
Pin1 inhibitor: 0%; A549 tox: -11%; Nrf2 inh: -25%

How did COc1ccc(S(=O)(=O)Nc2cc3c(cc2NCc2ccccc2)n(C)c(=O)n3C)cc1OC do in these assays?
Nrf2 activator: inconclusive; Pin1 inhibitor: 4%; A549 tox: 1%; Nrf2 inh: inconclusive

What do the screens show for `Cc1oc(-c2ccc(Cl)cc2)nc1CS(=O)CC(=O)NCCCN1CCCC(C)C1` (stereo not drawn)?
Nrf2 activator: 3%; Pin1 inhibitor: -1%; A549 tox: 2%; Nrf2 inh: 1%

What do the screens show for `S=C(NC1CC2CCC1C2)N1CCN(c2cccc(Cl)c2)CC1` (stereo not drawn)?
Nrf2 activator: 3%; Pin1 inhibitor: 13%; A549 tox: -10%; Nrf2 inh: 16µM*

Results for Cc1ccc(S/C(=N/S(=O)(=O)c2ccc(Cl)cc2)c2ccccc2)cc1 ?
Pin1 inhibitor: -1%; A549 tox: -8%; Nrf2 inh: -5%

What do the screens show for `COc1ccc(N2N=NN(C(C)C)C2=C(Cl)c2nnnn2-c2ccc(OC)cc2)cc1`?
Nrf2 activator: 16µM*; Pin1 inhibitor: -1%; A549 tox: -3%; Nrf2 inh: 24%

What do the screens show for `CC1=C(C(=O)Nc2ccc(Cl)cc2)C(c2ccccc2)n2ncc(C(=O)Nc3ccccc3)c2N1` (stereo not drawn)?
Nrf2 activator: 4%; Pin1 inhibitor: 4%; A549 tox: -24%; Nrf2 inh: 16µM*

Results for COc1ccc(S(=O)(=O)c2cc3cc(C(C)(C)C)cc(O)c3oc2=O)cc1 ?
Nrf2 activator: 16µM*; Pin1 inhibitor: inconclusive; A549 tox: 3%; Nrf2 inh: inconclusive

How did CCc1noc(C)c1C(=O)Nc1nc(-c2ccc(OC)cc2OC)cs1 do in these assays?
Nrf2 activator: 0%; Pin1 inhibitor: 17%; A549 tox: -3%; Nrf2 inh: 8.2µM*

What do the screens show for `CC(C)(C)C1CCc2c(sc(NC(=O)CSc3ncn[nH]3)c2C#N)C1` (stereo not drawn)?
Nrf2 activator: -1%; Pin1 inhibitor: 4%; A549 tox: inconclusive; Nrf2 inh: inconclusive

What do the screens show for `O=C(O)Cc1ccc(NC(=O)COc2ccc3ccccc3c2)cc1`?
Nrf2 activator: -1%; Pin1 inhibitor: -7%; A549 tox: 11%; Nrf2 inh: -5%

Results for C=CCn1c(SCC#N)nc2ccc(Cl)cc2c1=O ?
Pin1 inhibitor: 14%; A549 tox: 0%; Nrf2 inh: -17%

How did Cc1ccc(C(=O)Nc2cccc(C(F)(F)F)c2)cc1Nc1cncnc1 do in these assays?
Nrf2 activator: 0%; Pin1 inhibitor: -7%; A549 tox: 0%; Nrf2 inh: inconclusive

How did O=C(Nc1ccc(F)c(Cl)c1)c1nsc(Cl)c1Cl do in these assays?
Nrf2 activator: 3.2µM*; Pin1 inhibitor: 6%; A549 tox: -2%; Nrf2 inh: 4%

Results for Cc1ccc(-c2nc3cccc(C)n3c2Nc2ccc(F)cc2)o1 ?
Pin1 inhibitor: -1%; A549 tox: 1%; Nrf2 inh: -11%

What do the screens show for `O=c1oc2ccccc2c(Nc2ccc(Cl)cc2)c1[N+](=O)[O-]`?
Nrf2 activator: 14%; Pin1 inhibitor: 0%; A549 tox: -4%; Nrf2 inh: 16µM*

Results for CNC(=O)c1ccc2nc(-c3cccc(C)c3)c(-c3cccc(C)c3)nc2c1 ?
Pin1 inhibitor: 8%; A549 tox: -1%; Nrf2 inh: -21%

Results for O=C(CSc1ccccc1)Nc1ccc(Cl)c(S(=O)(=O)N2CCOCC2)c1 ?
Nrf2 activator: 3%; Pin1 inhibitor: -13%; A549 tox: -20%; Nrf2 inh: 23µM*

How did Cc1ccccc1C(=O)NC(=S)Nc1ccc(S(=O)(=O)N2CCOCC2)cc1 do in these assays?
Nrf2 activator: -1%; Pin1 inhibitor: -4%; A549 tox: 3%; Nrf2 inh: 13µM*

What do the screens show for `Cc1ccc(C(=O)c2oc3ccccc3c2NC(=O)COc2ccccc2Cl)cc1`?
Nrf2 activator: -1%; Pin1 inhibitor: -9%; A549 tox: 0%; Nrf2 inh: 6%

What do the screens show for `Cc1ccc(-c2cc(C(F)(F)F)n3nc(C(=O)Nc4sc5c(c4C#N)CCC(C)C5)cc3n2)cc1` (stereo not drawn)?
Nrf2 activator: -1%; Pin1 inhibitor: 1%; A549 tox: 12%; Nrf2 inh: 1%

Results for COC(=O)C1=C(C)N(c2cc(Cl)cc(Cl)c2)C(=O)C1 ?
Nrf2 activator: inconclusive; Pin1 inhibitor: -1%; A549 tox: -15%; Nrf2 inh: 9.2µM*

Results for CC(C)COc1ccc(C/C(N)=N/n2cnnc2)cc1 ?
Nrf2 activator: 2%; Pin1 inhibitor: 0%; A549 tox: -26%; Nrf2 inh: 16µM*

How did C=C(C)CSc1nc2sc3c(c2c(=O)n1Cc1ccccc1)CC(C)(CC)OC3 (stereo not drawn) do in these assays?
Nrf2 activator: 1%; Pin1 inhibitor: 14%; A549 tox: 11%; Nrf2 inh: -14%

Results for C/C(=N\Nc1nc(C)cc(-c2ccccc2)n1)c1cccc(N)c1 ?
Nrf2 activator: 2%; Pin1 inhibitor: 1%; A549 tox: -4%; Nrf2 inh: 21µM*

How did Cc1ccc(CNC(=O)c2cc3c(C)nc4ccccc4c3o2)cc1 do in these assays?
Nrf2 activator: 0%; Pin1 inhibitor: -3%; A549 tox: -2%; Nrf2 inh: 18µM*

Results for CCC(C)NC(=O)c1ccc2nc(-c3cccs3)c(-c3cccs3)nc2c1 (stereo not drawn) ?
Pin1 inhibitor: 4%; A549 tox: 0%; Nrf2 inh: -29%

How did N#C/C(=C/c1ccc(Sc2nc3ccccc3[nH]2)o1)c1cccc(Br)c1 do in these assays?
Nrf2 activator: 6%; Pin1 inhibitor: inconclusive; A549 tox: inconclusive; Nrf2 inh: 16µM*

Screening results (PubChem BioAssay)
